The structures appear in SMILES notation. Inconclusive results are not listed. Entries that show only a call come without a potency. Active and inactive are the calls of the source. The call rests on the fitted dose curve; in most records, active means well fitted curve in the direction sought with a large enough effect in the repeat runs; inconclusive means weak or mixed curves; inactive means no such curve, though single readings can be large; an effect the other way counts as inactive or inconclusive.

One experiment is described as follows: qHTS assay to identify small molecule antagonists of the thyroid receptor (TR) signaling pathway - cell viability counter screen (AID 743064). Further: nearly all actives have a fitted effect of over 50% in size. Conditions: GH3.TRE-Luc viability, CellTiter-Fluor, 24 h; series mostly up to 70.3 µM. The method in brief: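 Rat GH3 pituitary tumor cells stably expressing two TR response elements driving luciferase were plated, rested 4 h, then dosed with library compounds and T3 (1 nM final). After 23.5 h at 37 °C, CellTiter-Fluor was added for 30 min and fluorescence recorded.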
A general note: Quantitative high-throughput screening tests each substance at several concentrations.
`CC(C)[C@H]1CC[C@@H](C)CC1=O`: the Potency entry was “inactive”.
The same measure, in the same setting: under `COc1cc2c(cc1OC)-c1cc3ccc(OC)c(OC)c3c[n+]1CC2` stands “inactive”; under `CCN(CC#N)c1cccc(C)c1`, “inactive”; under `CC(C#N)(CCC(=O)O)N=NC(C)(C#N)CCC(=O)O` (stereo unspecified), “inactive”.
Same read-out and setting: under `NC(=O)Cc1cccc2ccccc12` stands “inactive”.
For `CO[C@@]1(NC(=O)C(C(=O)O)c2ccc(O)cc2)C(=O)N2C(C(=O)O)=C(CSc3nnnn3C)CO[C@@H]21` (stereo partly specified), the Potency entry is “inactive”.
Same read-out and setting: the same measure for `CC(=O)Nc1ccc(OCC(O)CNC(C)C)cc1` (stereo unspecified): “inactive”.

The nature of the next experiment: qHTS assay to identify small molecule antagonists of the thyroid receptor (TR) signaling pathway (AID 743065). Further: nearly all actives have a fitted effect of over 55% in size. Further: potency means the concentration at half of the fitted maximal effect. The conditions noted are these: GH3.TRE-Luc, T3-stimulated luciferase inhibition, 23.5 h; series mostly up to 70.3 µM. The method in brief:
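GH3.TRE-Luc rat pituitary cells carrying two TR response elements driving luciferase were plated for 4 h, given compound plus 1 nM T3 (final), and incubated 23.5 h at 37 C. ONE-Glo luminescence measured reporter inhibition; CellTiter-Fluor fluorescence tracked cytotoxicity.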
Regarding `CCCCCCCCCCOc1cc2c(=O)c(C(=O)OCC)c[nH]c2cc1OCC`, the Potency entry was “inactive”.
Regarding `CCOC(=O)C1=NOC(c2ccccc2)(c2ccccc2)C1`, the Potency result was “inactive”.
Regarding `CCCOC(=O)CC`, the Potency result is “inactive”.
On the same count and under the same terms, under `O=C(c1ccccc1O)c1ccccc1O` stands “inactive”.
Still for that read-out and setting: the same measure for `NC(=O)N[C@@H](CCC(=O)O)C(=O)O`: “inactive”; for `CCCCN(CCC(=O)OCC)C(C)=O`: “inactive”; for `CC1OC1C1CCC2(C)OC2C1` (stereo unspecified): “inactive”.
Same read-out and setting: the same measure for `CC1=CC(=O)[C@H]2C[C@@H]1C2(C)C`: “inactive”; for `CC(C)C(=O)OC(=O)C(C)C`: “inactive”; for `CCN1C=CN(C)C1C` (stereo unspecified): “inactive”.
Turning to `O=C1NC(=O)C2CC=CCC12` (stereo unspecified), the Potency entry is “inactive”.
For `CC(=O)N1C[C@H](O)C[C@H]1C(=O)O`, the Potency entry is “inactive”.
As for `O=C(c1ccccc1)C1(O)CCCCC1`, the Potency result is “inactive”.
On the same count and under the same terms, the same measure for `CN1CC(=O)N/C1=N/C(=O)Nc1cccc(Cl)c1`: “inactive”; for `CN1CCC(=C2c3ccccc3CCc3cccnc32)CC1`: 23.7 µM (active).
On the same count and under the same terms, under `CC(=O)c1ccccc1[N+](=O)[O-]` stands “inactive”.
For `O=C(O)c1cc(C(=O)O)cc(C(=O)O)c1`, the Potency entry was “inactive”.
Regarding `CCCCCCC1CCC(=O)O1` (stereo unspecified), the Potency entry is “inactive”.
As to `NC(=O)N1c2ccccc2CC(=O)c2ccccc21`, the Potency was 11.9 µM (active).
Still for that read-out and setting: under `O=CN(CCO)CCO` stands “inactive”; under `C=CCCCCCCCCC(=O)OCC`, “inactive”.
`CC(C)(C)C(=O)c1ccccc1`: the Potency result was “inactive”.
As to `CC1(C)[C@@H]2CC[C@@]1(C)[C@H](O)C2`, the Potency result was “inactive”.
For `CC1=NN(c2cc(S(=O)(=O)O)ccc2Cl)C(=O)C1N=Nc1ccccc1` (stereo unspecified), the Potency entry is “inactive”.
On to `CC(C)NNC(=O)c1ccncc1`, for which the Potency result was “inactive”.
With `CCCCCC(C)N` (stereo unspecified), the Potency entry is “inactive”.
Same read-out and setting: under `COCCOC[C@H](CC1(C(=O)NC2CCC(C(=O)O)CC2)CCCC1)C(=O)Oc1ccc2c(c1)CCC2` (stereo partly specified) stands “inactive”; under `CCN[C@H]1C[C@H](C)S(=O)(=O)c2sc(S(N)(=O)=O)cc21`, “inactive”; under `CCCCOC(=O)CCC(C)=O`, “inactive”.

The record behind these values is PubChem BioAssay (Tox21).
